Assay results taken from the supplement of paper PMC6555819.

Each sequence was assayed on VDR:RXRa (NR concentration 270 nM, RXRa partner concentration 90 nM) (assay: PBM binding z-score (relative to random genomic background probes); higher = stronger binding; sequences stand for … in GC…GCGATTGACAGCGTAGAATGAAGG).
Description: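 Protein-binding microarray (Agilent 4x180K custom design, double-stranded 60-nt probes: 5' GC cap, 34-nt variable region, 24-nt constant primer region; full probe sequence given). Purified or IVT nuclear receptor:RXRα heterodimers (3:1 NR:RXRα, mostly 270:90 nM) or homodimers were incubated for 1 h in PBS with 2% milk and no ligand, then detected with Alexa488 antibodies. Fluorescence from o1-orientation probes (~5 replicates averaged) was converted to z-scores against 500 random hg19 background probes. Variable regions are seed direct-repeat (DR0–DR5) sites, all their single-nucleotide variants and half-site ablations.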

| Sequence | PBM binding z-score |
| --- | --- |
| AGAATGAGGTTATACTTAGATCAGGGAAGAAAGT | 1.41 |
| CCAGACAGGTGAGAAAGTAACTCAGCCTCGATTA | 0.0167 |
| ACTAGCGGGCCAAGTTTGGGTCACTCAAACAAAG | 0.318 |
| CGTCCAAGGTCAATGCTAGGTCATTGAAAGCATT | 5.84 |
| TGAATGAGGTTAAAGATCATGGAACGTGGCGTCG | 2.05 |
| ACAGAAAGGTGATGAAGGTAACTCAGGCTATCAT | 1.2 |
| TGAATGAGGTTAAAGATAAGGGAACGTGGCGTCG | 1.36 |
| CTCGAAAGGTCCTGCTCAGGTGAGTATACCAAAC | -0.0691 |
| CCTCGGAGGATAACAGGAGGTCAGAGCTGCCAGA | 1.5 |
| TCAGAGAGGTGAAGGTAACTCAGGTACGCAGTCG | 0.999 |
| GCTATTAGTTGAAAGGGCAACGGAATGATTCTCG | 0.383 |
| CTCGAAAGGTAGGTTGAGGTGAGTATACGGATAA | 0.309 |
| CTCGAAAGGTCGGTTGAGGTGAGTCTACGGATAA | 2.45 |
| TCATATAGGTGATACAGGTGAAAGTCGGCATCTA | 1.19 |
| TATATTAGTTGATTAGGGCAACCGAAACAGCGGA | 0.452 |
| TCTGCTAGTTCAACGATGGTCAGCTAATCTGCTA | 0.196 |
| ATCTATAGGTAACAAGTTCAGTGAAAGAGAGGAC | 2.43 |
| CGAACTAGGTCATTGACAGGACCGTGAATAGTAA | 1.51 |
| CCTACTGGACCATCAGGTCATTGATATCAACGTT | 2.24 |
| ACTATCAGGCCAAGTTTGGGTCACTCAAACAAAG | 1.01 |

| Sequence | PBM binding z-score |
| --- | --- |
| GATACAGGGTCCAGGCCAGAGTACGCGTATTGAT | -0.0532 |
| AGAATGCGGTTATACGTAGATCAGGGAAGAAAGT | -0.334 |
| ACTAGCAGGCCAAGGATCACTCAAGATTAGTCCG | -0.428 |
| CGTCGAAGGTCAGCAGGTCAGTGAAAGCGACGTG | 3.61 |
| ATATGTAGGTTAAGAGTCATTCAGGTTGGTTCGC | 1.6 |
| TGAATGAGGTTATAGGATCAGGGAACGTTGCAAA | 1.13 |
| CGTCGAAGTTCAACTAAGGTAACGTAAAGCACGC | 3.43 |
| CCTAGCATGCCAGGGTCACTCAAGCATTTCGCTT | 2.59 |
| ACTATTAGTTGCGACGAGGGCAACCGATAGGTTG | 0.0281 |
| CGTCCAAGGTCAAAGGTAAGTGAAGAGATGACGG | 4.55 |
| CCAACTGGGCCAAAGGTCATTGATTCCAATGCTC | 4.72 |
| GCTAGCAGGCCATTTGGGTCACGCAATGACGGGC | 1.61 |
| TAGCCTAGGTCATTCAGGGGCCCGTATAGAAAGC | 2.51 |
| TCTTGTAGATCAATAGAGGCTAAGAAAGTGCGCT | 0.377 |
| TCATATAGGTAAATGCTCGGTGAAAGTCCGATCT | 1.01 |
| GTACCAAGGTGAATAGTTCGTTGATGAGTAGGCG | 0.251 |
| TAGACTAGGTCATTCAGGGGCCAGTATAGAAAGC | 2.48 |
| CGTCAAAGTTCAACTAAGGTAACATAAAGCACGC | 4.72 |
| ATCACTAGGTAAAGATAGTTCAGTGAATGCAAAT | 0.888 |
| GCTAGCTGGTCAGTAAAAGGTCACACACCGGTCG | 3.52 |
